Reference: PubChem BioAssay (NCATS)
Results filed as inconclusive are left out. Calls of active or inactive are those of the source. The call rests on the fitted dose curve; in most records, active means well fitted inhibition curve with a large enough effect; inconclusive means small, poorly fitted or top-dose-only effect; inactive means flat fitted curve, though single readings scatter.

What was measured:
[1] = test system: CRL-7250; test: Cytotoxic Profiling of Annotated Libraries Using Quantitative High-Throughput Screening (AID 1296008); details: Five cell lines viability, CellTiter-Glo ATP luminescence, 48-72 h; max response: hits give low values; further: potency means the concentration at half of the fitted maximal effect; on max response: on the % scale 0 is the no-effect control and ±100 the full control effect
How it was run: (§1)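 Cytotoxicity was measured as CellTiter-Glo ATP luminescence, read after 10 min at room temperature. Compound treatment of the cells lasted 48 or 72 hr at 37 degrees Celsius in a qHTS format.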

[2] = test system: HEK293; test: as above; details: Five cell lines viability, CellTiter-Glo ATP luminescence, 48-72 h; max response: hits give low values
How it was run: as §1

[3] = test system: HaCat; test: as above; details: Five cell lines viability, CellTiter-Glo ATP luminescence, 48-72 h; max response: hits give low values
How it was run: as §1

[4] = test system: KB-3-1; test: as above; details: Five cell lines viability, CellTiter-Glo ATP luminescence, 48-72 h; max response: hits give low values
How it was run: as §1

[5] = test system: NIH3T3; test: as above; details: Five cell lines viability, CellTiter-Glo ATP luminescence, 48-72 h; max response: hits give low values
How it was run: as §1

[6] = test system: HACAT; test: qHTS assay to identify novel small-molecules to repurpose for Merkel cell carcinoma treatment (AID 1296009); details: MCC and control cell lines, CellTiter-Glo viability, 72 h; series mostly up to 44.8 µM
How it was run: (§2)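 Cell viability, measured as CellTiter-Glo luminescence, was normalized between DMSO and no-cell wells. The cells had been exposed to 8- or 11-point compound dilutions for 72 hr at 37 degree celsius.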

[7] = test system: HEK293T; test: as above; details: MCC and control cell lines, CellTiter-Glo viability, 72 h; at 44.8 µM (top of the series) unless noted
How it was run: as §2
Further: nearly all actives have a fitted effect of over 60% in size.

COc1ncc2cc(C(=O)Nc3cc(C(=O)NCc4cccc(Cl)c4)ccc3Cl)c(=O)[nH]c2n1
inactive: outcome [1] | max response [2] -14.6% | outcome [3] | max response [5] -0.237% | Potency [6]
active: Potency [4] 4110 nM

COc1ccc(N(C)c2nc(C)nc3ccccc23)cc1
active: Potency [1] 10.3 nM | Potency [2] 7.3 nM | Potency [4] 5.2 nM
inactive: outcome [3] | Potency [6]

CC(=O)OC/C=C(\C)C(CC1C(C)=C(OC(C)=O)C(=O)C2C(C)(C)C(O)CCC12C)OC(C)=O (stereo not drawn)
inactive: max response [1] 1.57% | max response [2] -0.0321% | outcome [3] | outcome [4] | Potency [6]

CCNC(=O)Nc1ncc(-c2cc(-c3c(C)cc(OC)cc3C)nc(-c3cnccn3)n2)s1
inactive: max response [1] -11.4% | outcome [2] | outcome [3] | max response [4] 1.64% | Potency [6] | outcome [7]

COC(=O)C1=CO[C@@H](O[C@@H]2O[C@H](CO)[C@@H](O)[C@H](O)[C@H]2O)C2C1C(=O)C[C@H]2C (stereo partly drawn)
inactive: max response [1] -1.68% | max response [2] -7.74% | outcome [3] | outcome [4] | max response [5] 2.63% | Potency [6]

CS(=O)(=O)NCC1CCC(Nc2nc3c(s2)CCSc2ccccc2-3)CC1 (stereo not drawn)
active: Potency [2] 14600 nM
inactive: max response [1] -26.8% | outcome [3] | max response [4] -22.2% | Potency [6]

CCOC(=O)c1sc(NC(=O)[C@H](C(C)C)n2c(=O)[nH]c3ccccc3c2=O)nc1C
inactive: outcome [1] | max response [2] -9.44% | outcome [3] | max response [4] 8.45% | Potency [6]
